# From PubChem
# In the library only some 1.8% were active in any assay of this set; here they are far more common.
# CtBP-E1A inh = blocks the CtBP interaction with E1A; AlphaScreen GST-E1A/His-CtBP binding, 1536-well; stronger effect = lower value; activity change, % (concentration not given with the values); 340,000 tested, 0.49% active; AID 651724
#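 Homogeneous bead-based format: GST-tagged E1A captured on glutathione donor beads, His-tagged CtBP on nickel acceptor beads; compounds precede bead addition by 2 h at 37 °C.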
# pAkt inh = inhibitors of Akt phosphorylation; Neuro2A IGF-stimulated pAkt S473 HTRF, 20 min; stronger effect = lower value; activity change, % for hits at 50 µM; AID 651550; 360,000 tested, 0.32% active; in the data active = activity change below about -80%; inconclusive = mostly about -51% to -80%
#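 Neuro2A cells (4,500/well, DMEM with 0.5% FBS) were treated with compound at a single 50 µM final concentration, stimulated with 6 nM IGF for 20 min at 37 °C, and lysed. Phospho-Akt Ser473 was read by HTRF as 665/615 ratio ×10^4.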
# Six1-Eya2 inh = Six1/Eya2 interaction inhibition; activity change, % (concentration not given with the values); 360,000 tested, 0.56% active; Q15475+O00167; AlphaScreen GST-Six1/His-Eya2 binding, biochemical; stronger effect = lower value
#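 Compounds are tested against tagged Six1 and Eya2 proteins bridged by glutathione donor and nickel acceptor beads; after a one-hour incubation at 37 °C without light, AlphaScreen emission is recorded.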
# PI5P4K alpha inh = blocks human PI5P4K alpha kinase activity; PI5P4Kalpha enzyme, ADP-Glo luminescence, 60 min; stronger effect = lower value; max response, %; 330,000 tested, 1.2% active; P48426; AID 652105; active = max response of -50% or lower; inconclusive = between -30% and -50%; inactive = -30% or higher; also: value at the top dose of about 77 µM
#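 Human PI5P4Kalpha with substrate in 0.038 M HEPES pH 7.4, 0.28 mM EGTA, 0.1% CHAPS, 5% DMSO; reaction started with 5 microM ATP (final), 60 min at room temperature. ADP formed read by ADP-Glo luminescence.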
# PI4K2A inh = blocks human PI4K2A kinase activity | Q9BTU6 | purified PI4K2A, ADP-Glo luminescence, 1 h; stronger effect = lower value | activity change, negative = inhibition, % at 76.9 µM | 420,000 tested, 0.13% active | AID 1346378; in the data active = activity change below about -50%; inconclusive = mostly about -30% to -49%;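 also: -100% = wells without enzyme as full effect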
# Target sequence (Q9BTU6 whole entry, looked up): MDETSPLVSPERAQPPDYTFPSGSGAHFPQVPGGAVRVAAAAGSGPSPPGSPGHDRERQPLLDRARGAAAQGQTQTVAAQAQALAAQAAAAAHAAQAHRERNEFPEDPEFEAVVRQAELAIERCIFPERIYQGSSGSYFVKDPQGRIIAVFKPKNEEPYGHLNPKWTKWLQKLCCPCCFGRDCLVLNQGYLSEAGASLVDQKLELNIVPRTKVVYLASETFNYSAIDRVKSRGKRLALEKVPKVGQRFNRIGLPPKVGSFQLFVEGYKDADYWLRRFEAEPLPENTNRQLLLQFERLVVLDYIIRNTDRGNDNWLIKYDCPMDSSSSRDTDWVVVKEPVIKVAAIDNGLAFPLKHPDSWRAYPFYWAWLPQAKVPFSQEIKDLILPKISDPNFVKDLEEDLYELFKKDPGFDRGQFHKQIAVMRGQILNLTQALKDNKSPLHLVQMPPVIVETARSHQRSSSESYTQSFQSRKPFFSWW
#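 Compounds are screened against recombinant PI4K2A using PI as substrate and ATP, the latter dispensed at 300 microM. Reactions run one hour at ambient temperature before ADP-Glo detection; full inhibition defined by wells lacking enzyme.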
# Starred values were filed as active, the others as inactive; i = inactive; ? = inconclusive; · = no result given. Rule as the data show it, unless noted: active = activity change below about -65%; inconclusive = mostly about -30% to -63%; inactive = weaker than that. Unless noted, % is scaled to controls: 0 for no effect and ±100 for the full control effect.
SMILES,CtBP-E1A inh,pAkt inh,Six1-Eya2 inh,PI5P4K alpha inh,PI4K2A inh
Cc1nn(-c2ccccc2)c(-n2cccc2)c1C(=O)NCc1ccccc1Cl,·,·,·,·,-5
O=c1cc(CSc2ccc(Cl)cc2)[nH]c2[nH]n(-c3ccccc3)c(=O)c12,1,i,-4,?,-9
O=C(CSc1nnc(-c2ccco2)n1Cc1ccccc1)c1ccccc1,4,i,-6,2,-3
COc1ccc(-c2noc(-c3ccccc3C(=O)NCc3ccco3)n2)cc1,-6,-110%*,-6,7,-10
Cc1ccc(CNC(=O)CCc2cn(Cc3ccc(C)cc3)c3ccccc23)cc1,·,·,·,·,-4
CCN1C(=O)/C(=C2\SC(=S)N(c3c(C)n(C)n(-c4ccccc4)c3=O)C2=O)c2ccccc21,-1,i,6,7,-3
Cn1c(SCCC#N)nnc1-c1ccccc1F,-1,i,0,-14,-2
Cc1cc([N+](=O)[O-])nn1Cc1ccc(C(=O)N/N=C/c2ccc(O)cc2O)cc1,?,i,-89*,1,-4
COc1ccc(C(=O)c2ccccc2)c(O)c1,22,i,11,4,6
CNC(=O)c1ccc2c(c1)N(Cc1cc(C)ccc1C)C(=O)c1ccccc1S2,·,·,·,·,-1
Cc1nc(N)sc1-c1csc(Nc2ccccc2)n1,?,i,?,?,-5
CC(=O)c1ccc(N=Cc2c(O)n(-c3cc(Cl)ccc3N3CCOCC3)c(=O)c3ccccc23)cc1,-10,-120%*,-7,4,-13
CCOc1cc(/C=C2\N=C(SC)SC2=O)cc([N+](=O)[O-])c1OC(C)=O,-12,i,-26,?,-16
Cc1c(Cl)cccc1Nc1n[nH]c(=S)s1,5,i,-16,-88*,-2
COCCCN1C(=O)C(CC(=O)NCC2CCCCC2)CC(C(=O)N(C)C)=C1C (stereo unspecified),4,i,3,1,-2
COc1ccc(Nc2cccccc2=O)cc1,-2,i,-12,-2,0
Cc1ccc(NC(=S)c2nc3ccccc3s2)cc1,?,i,-6,5,-82*
Cn1c(=O)[nH]c(=O)c2c1[nH]c(=S)n2CCCc1ccccc1,-14,i,3,-52*,-10
Cc1ccccc1NS(=O)(=O)c1ccc(S(=O)(=O)N2CCCC2)cc1,3,i,1,5,-1
CN(C(=O)COC(=O)c1ccc2c(c1)NC(=O)CS2)C1CCS(=O)(=O)C1 (stereo unspecified),1,-108%*,3,·,-4
Cc1nc2sc(C(c3ccco3)N3CCN(c4cccc(Cl)c4)CC3)c(O)n2n1 (stereo unspecified),5,i,-14,·,1
CSCCC(=O)Nc1nc(-c2ccccn2)cs1,-4,i,-71*,?,1
Cc1ccc(NC(=S)NNc2ccc([N+](=O)[O-])cc2S(=O)(=O)Nc2ccccc2C(=O)O)cc1C,-9,i,-3,-73*,2
CCN(C(C)=O)c1cnc(C=NNC(N)=S)c2ccccc12,?,i,-90*,7,-1
CCC(C)N(C(=O)CSc1nnc(-c2cccnc2)n1C1CCCCC1)C(C)CC (stereo unspecified),·,·,·,·,-2
SMILES,CtBP-E1A inh,pAkt inh,Six1-Eya2 inh,PI5P4K alpha inh,PI4K2A inh
COc1ccc(NC(=S)NNC(=O)c2nnn(-c3ccccc3)c2C)cc1,7,i,-78*,-5,4
Oc1ccc(/C=N/NC(=S)Nc2cccnc2)cc1O,-6,i,-23,-6,-1
COC(=O)c1cc2c(ccn2-c2ccc(F)cc2)n1Cc1ccc(OC)cc1,0,i,-16,11,-2
O=C(N/N=C/c1ccccn1)c1cc(-c2ccncc2)nc2ccccc12,-73*,i,-72*,0,-1
COc1cccc(/C=N/Nc2ncnc(N)c2[N+](=O)[O-])c1OC,-2,i,-2,-7,-9
COc1nccnc1NS(=O)(=O)c1ccc(NCc2cc(Br)ccc2O)cc1,-73*,i,-77*,-9,-3
O=c1nc(N/N=C/c2c[nH]c3ccccc23)cn[nH]1,-86*,i,-78*,-4,-10
CC(=O)Sc1nc(-c2ccccc2)[nH]c1S(=O)(=O)c1ccc(C)cc1,-3,i,0,-81*,0
C=CC[n+]1ccc(/C=C2\C=Cc3cc(C)ccc3N2CC)c2ccccc21,-21,i,-73*,?,-20
CC(=O)c1ccc2c(c1)C1C=CCC1C(c1ccncc1)N2 (stereo unspecified),-23,i,-22,-5,-9
COc1ccc(C(N)c2csc(Nc3ncccn3)n2)cc1 (stereo unspecified),-83*,i,-85*,0,-8
N#Cc1c(-c2ccccc2)[nH]c(=S)[nH]c1=O,-5,·,4,-62*,-9
CC[C@H](C)/C=C(C)/C=C/C1=CC2=CC(=O)[C@]3(C)OC(=O)[C@@H](C(C)=O)[C@@H]3C2=CO1,-12,i,3,-60*,-7
CCc1[nH]nc2c1C(Cc1ccccc1)C(C#N)=C(N)O2 (stereo unspecified),-1,i,7,2,2
O=C(COc1ccc(Br)cc1)N/N=C1/SCC(=O)N1Cc1ccco1,0,i,1,-67*,3
CCOC(=O)Cn1c(=O)n(CC2CCCO2)c2nc(-c3ccc(OC)cc3OC)nc(C(N)=O)c21 (stereo unspecified),·,·,·,·,-5
Cc1ccc(OCCSc2nnc(-c3ccncc3)n2C)cc1,-2,i,4,·,-4
Nc1ncnc2c1ncn2C1CCC(CO)C(O)C1 (stereo unspecified),0,i,1,·,-54*
CCCN=C1N(C)C[C@@H]2[C@@H]3C(=O)N(C)C(=O)[C@@H]3[C@](Cc3ccccc3)(C(=O)OC)N12,12,i,9,3,-2
CCC(C)N=C1Sc2nc3ccc(C)cc3cc2CN1CCOC (stereo unspecified),3,i,6,-53*,-2
COc1ccc(C(=O)Oc2ccc(/C=N/O)cc2)cc1,-2,·,-5,0,2
Oc1c(N=Nc2nn[nH]n2)ccc2ccccc12,?,i,-76*,-82*,?
Oc1ccc(/C=N/NC(=S)NCc2ccco2)cc1,-5,-116%*,-6,-13,4
O=S(=O)(Nc1nccs1)c1ccc(NCc2cc(Br)cc(Br)c2O)cc1,·,i,-90*,-28,-5
O=[N+]([O-])c1cc(Cl)cc(/C=N/NC(=S)Nc2ccc(S(=O)(=O)N3CCOCC3)cc2)c1O,-98*,i,-91*,-85*,17
SMILES,CtBP-E1A inh,pAkt inh,Six1-Eya2 inh,PI5P4K alpha inh,PI4K2A inh
Cc1ccc([C@@H]2CC=C(C(=O)O)[C@H](c3ccccc3)N2S(=O)(=O)c2ccc(C)cc2)cc1,·,i,-2,4,2
O=S(=O)(Nc1cccc2cccnc12)c1ccc(S(=O)(=O)N2CCCC2)cc1,-90*,i,-76*,·,-1
O=C(Nc1ccc(-c2n[nH]c(=S)o2)cc1)c1ccccc1,·,i,-27,-63*,-2
Cc1cc(NC(=O)CN2CCCCCCC2)no1,-8,i,-6,·,-2
O=C(NC(=S)N1CCCc2ccccc21)c1ccccc1,-16,-114%*,-20,-16,2
CC(=O)c1coc2c1cc(O)c1ccccc12,-3,i,-1,·,-5
